In PubChem BioAssay:
Several values for one entry are separate records, joined by “and”; a condition that tells them apart may be missing. Equal entries are not always repeated. Activity calls are given as the source filed them. Unless noted, how the calls were made is not given here.

Tests used:
[1] = P. berghei load reduction in hepatocytes – cell-based, HepG2, luciferase luminescence, HepG2 viability, primary screen (AID 624349; in the data active means parasite load remaining mostly below about 12%, no sharp cut-off; inactive means mostly above about 10%;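 further: 100% = mean of DMSO negative control wells on the same plate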); conditions: P. berghei liver stage in HepG2, luciferase luminescence, concentration not given here; parasite load remaining: stronger effect = lower value; viability: measured here: HepG2 viability without parasites
[2] = tested on: Hepatitis C virus NS3 helicase; test: blockers of NS3h binding to DNA – biochemical, fluorescence polarization, NIH Clinical Collection, primary screen (AID 743270); conditions: NS3 helicase binding to Cy5-dT15 DNA, stronger effect = higher value, concentration not given here
[3] = molecular target: Single-stranded DNA-binding protein (Escherichia coli (strain K12)) (UniProt P0AGE0); test: SSB-ssDNA binding inhibitors – biochemical, fluorescence polarization, NIH Clinical Collection, counter-screen for HCV NS3 helicase inhibitor project (AID 743271; in the data active means inhibition above about 28%); conditions: E. coli SSB-DNA binding, stronger effect = higher value, concentration not given here
[4] = compounds distorting NS3 helicase fluorescence signal – biochemical, NIH Clinical Collection, artefact control for HCV NS3 helicase inhibitor project (AID 743272); conditions: fluorescence interference counterscreen, HCV NS3 helicase assay; stronger effect = lower value;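 further: HCV NS3 helicase with a Cy5 labelled single stranded DNA probe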
[5] = tested on: Neuropilin-2 / VEGF-C interaction (human); test: small molecules blocking Neuropilin-2/VEGF-C interaction – biochemical, microplate binding format, z-score (AID 743281); conditions: microplate NRP2/VEGF-C binding assay; stronger effect = lower value
[6] = Wnt pathway potentiators raising nuclear beta-catenin – imaging, WNT3A-conditioned medium, mouse C2C12, NPC library, primary screen (AID 1117326; in the data active means nuclear beta-catenin stimulation mostly above about 4.2%, no sharp cut-off; inactive means mostly below about 10%); conditions: stronger effect = higher value
[7] = stimulators of insulin release from INS-1E, primary screen, cell-based, 5 mM glucose, NPC library (AID 1117329;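 active means compound raises insulin release from rat beta cells at 5 mM glucose, no numeric limit stated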); conditions: rat INS-1E insulin secretion, at 10 µM, stronger effect = higher value
[8] = growth inhibition of GSK3B-pretreated HCT116 cells – cell-based, CellTiter-Glo, 0.2 to 20 µM (AID 1117336;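 active means compounds lowering colon cancer cell viability after pretreatment blocking the GSK3B kinase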); conditions: HCT116 viability after GSK3B inhibitor, at 20 µM, stronger effect = higher value
[9] = inhibition of endothelial tube formation, primary screen, imaging, VEGF stimulated, CD31 staining, tube area, NPC library (AID 1117340;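 active means compound that reduces growth-factor-driven endothelial tube area in a mixed cell culture, no cutoff stated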); conditions: VEGF-stimulated ADSC/ECFC co-culture, at 10 µM, stronger effect = higher value
[10] = GLP1 release stimulators, primary, NCI-H716, NPC library (AID 1117341;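 active means compound raises GLP1 secretion from the human gut endocrine cells, with no numeric limit stated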); conditions: NCI-H716 cells, at 10 µM, stronger effect = higher value
[11] = HCT116 colon cancer cell growth inhibition, primary screen, CellTiter-Glo luminescence, NPC library (AID 1117342;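 active means compounds that lower survival of HCT116 colon cancer cells in the luminescence readout, no numeric limit stated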); conditions: at 20 µM (top of the series)
[12] = reduced SW480 viability measured with CellTiter-Glo, NPC library, primary (AID 1117343;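 active means compounds that lower viability of the colon cancer cells in the luminescence readout, with no numeric limit stated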); conditions: CellTiter-Glo luminescence; at 20 µM (top of the series)
[13] = NPC library primary testing for decreased DLD-1 cell viability via CellTiter-Glo (AID 1117346;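 active means compounds that lower survival of DLD-1 colon cancer cells in the luminescence readout, no cutoff given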); conditions: DLD-1 viability, CellTiter-Glo luminescence; at 20 µM (top of the series)
[14] = signal quenchers or enhancers, Cy5 substrate/SSB – biochemical, NIH Clinical Collection, E. coli SSB, artefact control for HCV NS3 helicase inhibitor project (AID 743268); conditions: Cy5-oligo bound E. coli SSB, fluorescence interference

CC(C)(C)NC(=O)[C@@H]1CN(Cc2cccnc2)CCN1C[C@@H](O)C[C@@H](Cc1ccccc1)C(=O)N[C@H]1c2ccccc2C[C@H]1O
71%: viability [1]
inactive: parasite load remaining [1] 83.6% | inhibition [2] -1.19% | inhibition [3] 1.44% | fluorescence ratio [4] 1.02 | z-score [5] 0.687 | nuclear beta-catenin stimulation ([6]; at 10 µM) 1.8% | insulin secretion stimulation [7] 6.7% | viability decrease [8] -0.8% | tube area decrease [9] 7.2% | GLP1 secretion stimulation [10] 4.1% | inhibition of viability [11] 10% | viability decrease (inhibition) [12] -7.5% | viability decrease (inhibition) [13] -9.3%
1.7%: nuclear beta-catenin stimulation ([6]; stimulation, at 2 µM)

Cc1ccc(NC(=O)c2ccc(CN3CCN(C)CC3)cc2)cc1Nc1nccc(-c2cccnc2)n1
65.9% and 227%: viability [1]
active: viability decrease [8] 94.3% | inhibition of viability [11] 98% | viability decrease (inhibition) [12] 97.6% | viability decrease (inhibition) [13] 88.8%
inactive: parasite load remaining [1] 17.1% and 60.3% | z-score [5] -0.734 | nuclear beta-catenin stimulation ([6]; at 10 µM) 7.1% | insulin secretion stimulation [7] -3.1% | tube area decrease [9] -31% | GLP1 secretion stimulation [10] 13.7%
-0.1%: nuclear beta-catenin stimulation ([6]; stimulation, at 2 µM)

CN1[C@@H]2CC[C@H]1CC(OC(=O)c1c[nH]c3ccccc13)C2 (some centres not stated)
102% and 67.5%: viability [1]
1.6%: nuclear beta-catenin stimulation ([6]; stimulation, at 2 µM)
active: inhibition of viability [11] 57.8% | viability decrease (inhibition) [12] 51.8%
inactive: parasite load remaining [1] 118% and 21.9% | fluorescence ratio [14] 1.02 | inhibition [2] -3.56% | inhibition [3] -3.95% | fluorescence ratio [4] 0.9 | z-score [5] -0.714 | nuclear beta-catenin stimulation ([6]; at 10 µM) 1.1% | insulin secretion stimulation [7] 13.7% | viability decrease [8] 24.6% | tube area decrease [9] 16.9% | GLP1 secretion stimulation [10] -0.1% | viability decrease (inhibition) [13] 43.6%

CCc1oc2ccccc2c1C(=O)c1cc(Br)c(O)c(Br)c1
active: viability decrease [8] 116% | tube area decrease [9] 101% | GLP1 secretion stimulation [10] 21.4% | inhibition of viability [11] 124% | viability decrease (inhibition) [12] 154% | viability decrease (inhibition) [13] 101%
4.6%: nuclear beta-catenin stimulation ([6]; stimulation, at 2 µM)
118% and 76% and 66.9%: viability [1]
inactive: fluorescence ratio [14] 0.92 | inhibition [2] -2.84% | inhibition [3] 9.06% | fluorescence ratio [4] 0.93 | z-score [5] 0.212 | nuclear beta-catenin stimulation ([6]; at 10 µM) 5.3% | insulin secretion stimulation [7] 4.6%

CN1CCCCC1CCN1c2ccccc2Sc2ccc(S(C)=O)cc21 (configuration not stated)
active: viability decrease [8] 51% | inhibition of viability [11] 36.7%
inactive: fluorescence ratio [14] 0.96 | inhibition [2] -2.77% | inhibition [3] -3.18% | fluorescence ratio [4] 0.95 | z-score [5] 0.284 | nuclear beta-catenin stimulation ([6]; at 10 µM) 2.6% | insulin secretion stimulation [7] 15.2% | tube area decrease [9] 16.9% | GLP1 secretion stimulation [10] 12.7% | viability decrease (inhibition) [12] 31.7% | viability decrease (inhibition) [13] 9.3%
3.5%: nuclear beta-catenin stimulation ([6]; stimulation, at 2 µM)
